Experimental data from PubChem BioAssay (NCI).
This is part of a sample that, as a whole, favours compounds with a hit. Of some 83,000 tested, about 20% had one in any assay.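 Cells were grown in 96-well plates and exposed to the test compound at a single concentration for 48 hours; results are reported as percent growth, with values below 10 considered active.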 Active and inactive are the calls of the source.

How the values were obtained:
Assay in all cases: NCI-60 one-dose screen, 48 h (100 = growth as untreated, 0 = no growth, -100 = all killed)
Settings in all cases: 10 µM
[1] = system: HCT-15 colon
[2] = system: HT29 colon
[3] = system: SNB-75 CNS
[4] = system: SNB-19 CNS
[5] = system: U251 CNS
[6] = system: PC-3 prostate
[7] = system: SK-MEL-5 melanoma
[8] = system: UACC-62 melanoma
[9] = system: LOX IMVI melanoma
[10] = system: SK-MEL-28 melanoma
[11] = system: SK-MEL-2 melanoma
[12] = system: SN12C renal
[13] = system: UO-31 renal
[14] = system: TK-10 renal
[15] = system: ACHN renal
[16] = system: CAKI-1 renal
[17] = system: A498 renal
[18] = system: CCRF-CEM leukemia
[19] = system: MOLT-4 leukemia
[20] = system: EKVX NSCLC

Measured: growth

COc1cccc2ccc(CC(O)(c3ccccc3)c3ccccc3)nc12
inactive: [1] 54.7% | [2] 91.8% | [3] 74.6% | [4] 96.6% | [5] 97% | [6] 79% | [7] 87% | [8] 86.2% | [9] 92.4% | [10] 106% | [11] 85.1% | [12] 93.8% | [13] 59.8% | [14] 128% | [15] 84.3% | [16] 87.2% | [17] 102% | [18] 95.7% | [19] 88.6%

NC(N)=N/N=C(\N=Nc1ccccc1)c1ccc(Cl)cc1
inactive: [1] 22.1% | [2] 21.2% | [3] 60.6% | [4] 81.9% | [5] 36.3% | [6] 25.1% | [7] 65.1% | [10] 75.3% | [11] 52.5% | [12] 76.3% | [14] 65.8% | [15] 25.1% | [17] 14.7%
active: [8] -29.6% | [9] -7.27% | [13] 4.05% | [16] 1.66% | [18] -4.7% | [19] 2.47%

CN(C)CCOc1cccc(NC2=C(Cl)C(=O)C(Nc3cccc(OCCN(C)C)c3)=C(Cl)C2=O)c1
active: [1] -78.6% | [2] -80% | [4] 6.1% | [5] -93.2% | [6] 5.48% | [7] -95.2% | [8] -82.2% | [9] -81.5% | [10] -63.9% | [11] -73.8% | [20] -92.3% | [13] -100% | [14] -100% | [15] -100% | [18] -26.6% | [19] -38.5%
inactive: [3] 84% | [17] 77.1%

O=S(=O)(Oc1ccc(-c2ccc3sccc3c2)cc1)c1ccccc1
inactive: [1] 89.8% | [2] 88.9% | [3] 120% | [4] 96.8% | [5] 108% | [6] 91% | [7] 94.4% | [8] 74.9% | [9] 101% | [10] 97.9% | [11] 111% | [20] 95.8% | [13] 97.7% | [15] 112% | [16] 87% | [18] 98.9% | [19] 91.7%

CCOc1ccccc1/C=N\N=C(\N)N/N=C/c1ccccc1OCC
inactive: [1] 24.7% | [2] 10.7% | [4] 43% | [5] 38.3% | [6] 31.9% | [7] 17.8% | [8] 30.9% | [9] 30.9% | [10] 42.9% | [11] 14.9% | [20] 64.8% | [14] 67.8% | [15] 44.8% | [16] 37.2% | [18] 16.9% | [19] 26.5%
active: [3] -3.85%

COc1ccc(-c2cc(-c3ccccc3)nc(SCCCCCCC(=O)NO)n2)cc1
inactive: [1] 44.3% | [2] 27% | [3] 24.8% | [4] 60.6% | [5] 51.5% | [6] 58.8% | [7] 13.1% | [8] 24.8% | [9] 13.1% | [10] 67.9% | [11] 78% | [20] 74.2% | [13] 34.3% | [14] 45.9% | [15] 45.4% | [16] 39.6% | [17] 48.7% | [19] 14.4%

COc1ccc2c(c1)C(=O)/C(=C/c1ccc([N+](=O)[O-])o1)O2
active: [1] -48.5% | [2] -63% | [3] 9.47% | [5] -55.1% | [7] -91.3% | [8] -89% | [9] -77.4% | [10] -71.1% | [11] -68.7% | [12] -30.4% | [13] -91.9% | [14] -93.1% | [15] -80.9% | [16] -69.8% | [17] -50.5% | [18] 3.49% | [19] -37.2%
inactive: [4] 19.9% | [6] 58.9%

O=C1c2ccccc2C(=O)c2c1ccc1c(=O)n(-c3ccccc3C(F)(F)F)nnc21
active: [1] 3.36% | [7] -94.3% | [8] -34.8% | [9] -5.7% | [19] 7.06%
inactive: [2] 31.5% | [3] 34.6% | [4] 18.2% | [5] 17.7% | [6] 12.9% | [10] 63.5% | [11] 56.5% | [20] 36.3% | [13] 22.6% | [14] 54.8% | [15] 23.6% | [16] 24.3% | [17] 82% | [18] 15%
